High-throughput results as filed in PubChem BioAssay.
Only some compounds are listed: those with a hit (about 0.97% of all), similar ones and a draw of the others.
Six1-Eya2 blk: qHTS Assay for Inhibitors of the Six1/Eya2 Interaction; AlphaScreen GST-Six1/His-Eya2 binding, biochemical; active compounds read low; actives 0.56% (n = 360,000); activity change, % (no concentration beside the values); Homeobox protein SIX1 (Homo sapiens) + Protein phosphatase EYA2 (Homo sapiens), …
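Compounds are tested against tagged Six1 and Eya2 proteins bridged by glutathione donor and nickel acceptor beads; after a one-hour incubation at 37 °C without light, AlphaScreen emission is recorded.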
CCT chaperon mod: High-Throughput Screening for Modulators of Cytosolic Chaperonin Activity; actives 0.3% (n = 360,000); activity change, % (concentration not given with the values), hits read low; purified chaperonin ATPase assay, HTRF ADP detection, 30 min; in the data active means activity change below about -30%
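Nucleotide hydrolysis assay: TRiC at 20–40 nM final (set by batch activity) with 10 uM ATP, 30 min at 37 °C, in presence of 76 uM compound. Detection by competitive ADP HTRF, 30 min ambient.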
Eya2 inh: qHTS Assay for Inhibitors of the Phosphatase Activity of Eya2. actives 0.006% (n = 330,000). Protein phosphatase EYA2 (Homo sapiens), O00167. recombinant Eya2, OMFP fluorescence dephosphorylation (OMFP is methylfluorescein phosphate). Potency, µM (highest dose often 76.9 µM), without a hit: at the top dose activity, negative = inhibition, most hits filed as inhibitors; active means well fitted inhibition curve with a large enough effect; inconclusive means small, poorly fitted or top-dose-only effect, or effect the other way; further: potency means the concentration at half of the fitted maximal effect
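Eya2 (0.2 uM) preincubated 10 min at ambient with compound, then OMFP substrate added at 50 uM; 10 min reaction in 50 mM HEPES pH 7.5, 50 mM NaCl, 5 uM MgCl2, 0.05% BSA, 1 mM DTT. Fluorescence read at Ex 485/Em 525 nm.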
PI4K2A block: qHTS for small molecular inhibitors of PI4K2A | purified PI4K2A, ADP-Glo luminescence, 1 h; active compounds read low | activity change, negative = inhibition, % at 76.9 µM | actives 0.13% (n = 420,000); in the data active means activity change below about -50%; inconclusive means mostly about -30% to -49%;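 further: -100% = wells without enzyme as full effect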
Target sequence (Q9BTU6 whole entry, looked up): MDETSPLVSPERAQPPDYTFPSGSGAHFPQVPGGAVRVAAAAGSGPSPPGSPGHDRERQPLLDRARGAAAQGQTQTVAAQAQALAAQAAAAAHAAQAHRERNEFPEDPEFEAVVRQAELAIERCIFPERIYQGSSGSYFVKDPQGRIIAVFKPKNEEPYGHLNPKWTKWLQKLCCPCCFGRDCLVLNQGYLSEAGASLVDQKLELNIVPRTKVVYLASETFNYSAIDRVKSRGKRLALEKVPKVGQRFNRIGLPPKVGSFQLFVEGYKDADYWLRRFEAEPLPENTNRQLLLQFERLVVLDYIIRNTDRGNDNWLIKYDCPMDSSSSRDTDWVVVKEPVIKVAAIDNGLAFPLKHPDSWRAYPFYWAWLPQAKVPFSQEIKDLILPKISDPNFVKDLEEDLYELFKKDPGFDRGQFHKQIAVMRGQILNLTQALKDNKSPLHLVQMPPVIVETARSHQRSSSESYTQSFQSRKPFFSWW
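In this quantitative HTS, ADP production by PI4K2A was quantified luminescently after 1 h at ambient temperature; 100 microM adenosine served as plate-quality control.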
CtBP-E1A inh: qHTS Assay for Inhibitors of the CtBP/E1A Interaction | actives 0.49% (n = 340,000) | activity change, % (test concentration not listed) | CtBP / adenovirus E1A interaction (AlphaScreen) | AlphaScreen GST-E1A/His-CtBP binding, 1536-well; active compounds read low | AID 651724, 2012
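Homogeneous bead-based format: GST-tagged E1A captured on glutathione donor beads, His-tagged CtBP on nickel acceptor beads; compounds precede bead addition by 2 h at 37 °C.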
An asterisk follows results filed as active; i = inactive; ? = inconclusive; / = no result given; ! = a repeat was not active. Unless noted, no stated cut-off is given here; in the data, active means activity change below about -65%; inconclusive means mostly about -30% to -63%; inactive means weaker than that. Unless noted, on the % scale 0 is the no-effect control and ±100 the full control effect.

SMILES | Six1-Eya2 blk | CCT chaperon mod | Eya2 inh | PI4K2A block | CtBP-E1A inh
Cc1csc2nc(O)c(C(=O)NC3CCCCC3)c(=O)n12 | -1 | -1 | -13% | -2 | 4
Cc1ccc(-n2c(SCC(=O)Nc3ccc(OCc4ccccc4)cc3)nnc2-c2ccccc2)cc1 | / | / | / | 6 | /
CCCS(=O)(=O)N1CC(=O)N(c2ccccc2F)C(C)(C(=O)NC2CCCCCC2)C1 (configuration not stated) | / | / | / | -2 | /
Cc1cc(C)c(S(=O)(=O)N2CCN(Cc3nc4ccc(C)cc4o3)CC2)c(C)c1 | / | / | / | 7 | /
COc1ccc(/C=C\c2onc(C)c2S(=O)(=O)N2CCC(C(=O)Nc3cccc(OC)c3)CC2)cc1 | / | / | / | -3 | /
COc1ccc(-c2nnc(SCC(=O)NC(C)c3ccccc3)o2)cc1 (configuration not stated) | -3 | -50* | -1% | 4 | 0
CC(Oc1ccccc1)C(=O)Nc1ccccc1C(=O)OCc1cc(=O)n2nc(C(C)C)sc2n1 (configuration not stated) | / | / | / | -5 | /
CCOc1ccccc1CNC(=O)c1cccc(NC(=O)c2nsc3ccccc23)c1 | / | / | / | 0 | /
O=C1C(=Cc2ccc(Cl)cc2)CCc2ccccc21 | 1 | 1 | / | ? | 3
Nc1cc(=O)[nH]c(=S)n1-c1ccccc1 | 8 | 1 | 9% | 1 | -6
CCOC(=O)c1oc2c(c1C)C(=O)CCC2 | 2 | -2 | -3% | 1 | 17
Cc1ccc(CNC(=O)C2CCCN(C(=O)Nc3ccc(F)cc3)C2)cc1 (configuration not stated) | -2 | 1 | 7% | -3 | 6
CCOc1ccc(NC(=O)Nc2cc(C)ccc2F)cc1 | 0 | -2 | 25% | -64* | -7
NC(c1csc(Nc2cc(NCc3ccco3)ncn2)n1)c1ccccc1Cl (configuration not stated) | ? | -2 | / | -4 | -80*
Oc1c(CN2CCc3ccccc3C2)cc(Cl)c2cccnc12 | -93* | 0 | 1% | -24 | -89*
COC(=O)c1ccc2nc(C)cc(Nc3ccccc3C)c2c1 | 4 | -3 | 2% | 1 | -10
COc1ccccc1N1CCN(CCN(C(=O)C2CCCCC2)c2ccccn2)CC1 | -7 | -3 | 4% | -65*! | 0
Cc1cc(C)n(CCC(=O)N/N=C/c2ccccc2O)n1 | ? | 2 | 5% | 8 | 0
O=C(Cn1cc2c(n1)CCCC2)NCCCN1CCN(c2ccccc2F)CC1 | 2 | -46* | -8% | 1 | 3
CCOc1ccccc1-n1nnc(-c2nsc(NC(=O)c3ccc(C)cc3)n2)c1C | / | / | / | -2 | /
COC(=O)c1cccc(NC(=O)c2nn(C)c(=O)c3ccccc23)c1 | -83* | 0 | 1% | 7 | -85*
O=C(CCC1N=C2c3ccccc3N=C(SCc3ccc(F)cc3)N2C1=O)NCCc1ccccc1 (configuration not stated) | / | / | / | 1 | /
COCCCN1C(=O)C(=O)/C(=C(/O)c2ccc(S(=O)(=O)N3CCCCC3)cc2)C1c1cccc(OC)c1 (configuration not stated) | -7 | -84* | 7% | -2 | /
Cc1cc(C(=O)OCc2nnc(-c3ccccc3)o2)c(C)n1-c1ccccc1 | -6 | -127* | -3% | 2 | -8
O=c1[nH][nH]cc1C=Nc1ccccc1Cl | 14 | 2 | 4% | -7 | /
SMILES | Six1-Eya2 blk | CCT chaperon mod | Eya2 inh | PI4K2A block | CtBP-E1A inh
c1ccc(N=NC2=NN(c3ccccc3)CS2)cc1 | -77* | 2 | / | -14 | ?
O=[N+]([O-])c1cc(CN2CCOCC2)c2cccnc2c1O | -88* | 0 | 8% | -19 | -4
Oc1ccc(/C=N/NC(=S)Nc2cccnc2)c(O)c1O | -89* | -3 | -3% | -3 | -93*
CC(C)c1ccc(CNc2ccc(N3CCOCC3)cc2)cc1 | -72* | -1 | -11% | -25 | -67*
CCOc1ccc(-c2ccc(SC)nn2)cc1 | -3 | 2 | 17% | -85* | 1
CC(NC(=O)CSc1n[nH]c(-c2ccccc2Cl)n1)c1nc2ccccc2n1C (configuration not stated) | / | / | / | 0 | /
COc1ccccc1NC(c1cccnc1)c1ccc2cccnc2c1O (configuration not stated) | -79* | 0 | -1% | -1 | -78*
COc1ccc(Nc2cc(O)c3ncccc3c2)cc1 | / | / | 0% | / | /
Cc1ccc(CN(C(=O)COc2ccccc2[N+](=O)[O-])c2ccccn2)o1 | / | / | / | 0 | /
Cc1ccc2c(CNCCc3ccco3)c(C(=O)O)n(Cc3ccc(F)cc3)c2c1 | / | / | / | 1 | /
CCOC(=O)c1ccc2c(c1)n(CC)c(C)[n+]2CC | 0 | 1 | -6% | ? | 0
CC(C)(C)Cc1nnc(NC(=O)c2ccco2)s1 | -3 | -76* | 10% | -4 | -11
NC(=O)N=Nc1c(O)[nH]c2ccc([N+](=O)[O-])cc12 | ? | -2 | 7% | 5 | -72*
COc1cccc(/C=N/NC(=O)c2ccc(=O)[nH]n2)c1O | -79* | 1 | -3% | -4 | /
Cc1ccc(-c2nc(-c3cc4c([nH]c3=O)CC(C)(C)CC4=O)sc2C)cc1 | / | / | / | 0 | /
Cc1c(C(=O)Nc2ccc(S(=O)(=O)Nc3ncccn3)cc2)oc2ccc(Cl)cc12 | -2 | -34* | 3% | 5 | 4
O=C(CSc1nnc(-c2cccs2)o1)c1ccc(F)cc1 | / | / | / | 6 | /
Cn1c(CN2CCCCC2)nc2cc(NC(=O)c3ccc(Cl)cc3)ccc21 | -1 | -48* | 5% | 2 | -6
CC1=C/C(=C(\c2cc(C)c(O)c(Br)c2)c2ccccc2S(=O)(=O)O)C=C(Br)C1=O | -92* | 0 | -20% | -69* | -75*
NC1=NC(=O)/C(=C\c2ccc(O)c([N+](=O)[O-])c2)S1 | -76* | 1 | 3% | -3 | -82*
O=S(=O)(Nc1cc(Sc2cccc3cccnc23)c(O)c2ccccc12)c1ccc(F)cc1 | -94* | -2 | 1% | 2 | -92*
Cc1ccc(C(=O)Oc2ccc(C(=O)COC(=O)C3CC(=O)N(Cc4ccco4)C3)cc2)cc1 (configuration not stated) | -85* | -3 | 3% | -24 | ?
O=C(N=Nc1c(O)[nH]c2ccccc12)c1cc(NS(=O)(=O)c2cccs2)cc(NS(=O)(=O)c2cccs2)c1 | -12 | -2 | 1% | -51* | 2
CCOC(=O)c1sc2cccc(F)c2c1S(=O)(=O)N1CCN(c2cccc(Cl)c2)CC1 | / | / | / | -7 | /
O=C(C1CC1)N1CCN=C1SCc1ccccc1 | 6 | 3 | 1% | 3 | 4
COc1cc(/C=C2/C(=O)CNC2=O)ccc1O | 1 | 0 | -12% | -4 | 1
